Sm TGR block – S. mansoni TGR enzyme inhibition. actives 3% (n = 360,000). Q962Y6. AID 485364. Potency, µM (top dose mostly 114 µM), for the others: top-dose activity change, negative = inhibition, hits mostly inhibitors. purified TGR, DTNB reduction, TNB absorbance 405 nm; also: potency is read from the fitted curve at half-maximal effect; % is scaled to controls: 0 for no effect and ±100 for the full control effect; nearly all actives have a fitted effect of over 60% in size
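First, TGR (20 nM dispensed) and NADPH were mixed with compound. Second, a 15 min room-temperature incubation followed. Third, further NADPH and then DTNB were added to start the reaction. Finally, TNB absorbance was monitored kinetically.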
HCV inhibitor – inhibitors of hepatitis C virus infection; Potency, µM (titrated, usually from 41.8 µM), for the others: top-dose activity change, negative = inhibition, usual class: inhibitors; Huh7.5.1 HCVcc-Cre infection, luciferase reporter, 44 h; actives 3.4% (n = 340,000); also: potency is read from the fitted curve at half-maximal effect; % is scaled to controls: 0 for no effect and ±100 for the full control effect
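Cells seeded at 1,000/well and cultured 4 h, then compounds added followed by HCVcc-Cre virus (~0.5 moi). After 44 h further culture, luciferase substrate was added, plates held 15 min at room temperature, and luminescence read for 15 sec.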
HCMV inh – blocks human cytomegalovirus replication | HFF cells, HCMV-luciferase reporter, 72 h; stronger effect = lower value | activity change, negative = inhibition, % at 57.5 µM | actives 4.5% (n = 410,000) | AID 1259415; in the data active = activity change below about -60%; inconclusive = no clear call, values can overlap the other calls; inactive = above about -39%; also: % is scaled to controls: 0 for no effect and ±100 for the full control effect
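Luciferase read-out from HCMV-luciferase-infected HFFs (MOI 1 PFU/cell) 72 h post infection at 37C; compounds added after 16 h cell attachment; activity normalized between buffer-only basal and Salinomycin (10uM) inhibitor controls.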
Pf growth 48h – P. falciparum growth inhibition at 48 hours (one generation). P. falciparum luciferase growth in erythrocytes, 48 h. actives 5.9% (n = 310,000). Potency, µM (top dose mostly 28.7 µM), inactives show top-dose activity change, negative = inhibition, hits mostly inhibitors; also: potency is read from the fitted curve at half-maximal effect; % is scaled to controls: 0 for no effect and ±100 for the full control effect
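Here the parasites carry a stable luciferase gene and grow inside erythrocytes in Albumax-based RPMI medium with compound for one erythrocytic cycle. Activity is scored as loss of luminescent signal.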
SARS PLpro yeast – blocks SARS-CoV papain-like protease in a yeast assay | S. cerevisiae expressing SARS-CoV PLpro, growth rescue | Potency, µM (highest dose often 32.9 µM), for inactives: at the highest dose activity, positive = growth rescue, actives largely listed as activators | actives 0.19% (n = 330,000); calls by dose curve; also: potency is read from the fitted curve at half-maximal effect; 0% is about no effect; nearly all actives have a fitted effect of over 55% in size
Pf growth 96h – P. falciparum growth inhibition at 96 hour, primary screen for plastid delayed-death inhibitors. P. falciparum luciferase reporter growth, 96 h. Potency, µM (titrated, usually from 28.7 µM), for inactives: at the top dose activity change, negative = inhibition, most hits filed as inhibitors. actives 6.9% (n = 320,000). AID 504834; also: potency is read from the fitted curve at half-maximal effect; % is scaled to controls: 0 for no effect and ±100 for the full control effect
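Readout is luminescence from an integrated firefly luciferase in P. falciparum. Red cells, 2% hematocrit and 0.05% parasitemia final, were cultured with compound through two parasite generations (96 hours) at 37 C, 5% CO2.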
Numbers without * were called inactive; ? = inconclusive; / = no result given; [ ] = dose if it differs, or a comment. The list is not random: actives were taken first. Their share in the collection is about 15%. Unless noted, calls follow the shape of the dose curve; as a rule, active = well fitted curve in the direction sought with a large enough effect; inconclusive = small, poorly fitted or top-dose-only effect, or another doubt; inactive = no such curve, though single readings can be large; an effect the other way counts as inactive or inconclusive.

SMILES	Sm TGR block	HCV inhibitor	HCMV inh	Pf growth 48h	SARS PLpro yeast	Pf growth 96h
Cc1ccc(CNC(=O)CCS(=O)(=O)c2cc3c(cc2Cl)NC(=O)CO3)o1	-2%	0%	9	28%	6%	0%
COc1cc(C(=O)Nc2ccc(C#N)cc2)c([N+](=O)[O-])cc1OC	-2%	12%	-21	8%	2%	10µM*
CC(Nc1cc(N2CCN(C(=O)C(C)(C)C)CC2)ccc1[N+](=O)[O-])c1ccccc1 (configuration not stated)	6%	?	-39	8.3µM*	4%	2.1µM*
Cc1cc(C(=O)Nc2ccc3ccccc3c2)oc1C	2%	11µM*	58	117%	-52%	-23%
COc1cccc(CN(C)C(=O)CN2C(=O)NC3(CCCc4ccccc43)C2=O)c1 (configuration not stated)	-20%	3%	-23	?	1%	?
CC1CN(C(=O)c2scc3c2OCCO3)CC(C)O1 (configuration not stated)	-35%	8%	41	-2%	2%	0%
CCOC(=O)Nc1ccc2c(c1)N(C(=O)CCN(C)C)c1ccccc1CC2	2%	-5%	19	-11%	-3%	43%
CCCCN1CC[C@H]2C=CC[C@@H](C(=O)N3CCOCC3)[C@H]2C1=O	/	0.56µM*	-25	/	/	/
CCOC(=O)CNC(=O)CSc1nc(Cc2ccccc2)nc2ccccc12	-5%	-18%	6	-1%	5%	?
Nc1nonc1-n1nnc(C(=O)N/N=C/c2ccccn2)c1CNc1ccccc1	-20%	-19%	-35	-21%	-4%	?
Cc1cc(C(=O)NCc2cc(C)n(C)n2)sc1-c1ccccc1	-2%	4µM*	-83*	-7%	-4%	0%
Cc1nnc(SCC(=O)N(CCC#N)c2ccc3c(c2)OCCO3)s1	-13%	14%	-26	-24%	1%	?
CCOc1cccc2sc(=NC(=O)CCS(=O)(=O)c3ccccc3)n(CC)c12	-34%	11µM*	?	?	?	?
Cc1ccc(CNS(=O)(=O)c2cc3c(cc2Cl)NC(=O)CO3)o1	32µM*	/	0	/	/	/
COc1ccc(-c2cc(C(F)(F)F)nc(SCC(=O)NCC(C)C)n2)cc1OC	2%	/	-7	/	/	/
Cc1ccccc1NC(=O)CSCc1nc(N)nc(Nc2ccccc2C)n1	6%	2%	-31	4%	3%	-13%
O=c1c2ccccc2nc(/C=C/c2ccc3c(c2)OCO3)n1CCCO	-1%[57.1 µM]	-14%	/	13%	0%	31%
CCOC(=O)c1ccccc1NC(=O)CN1C(=O)CCS(=O)(=O)c2ccccc21	40µM*	8%	-10	-16%	-2%	-4%
CCOC(=O)N1CCN(C(=O)CN(Cc2ccc(Cl)cc2)S(C)(=O)=O)CC1	2%	5%	-3	-6%	-2%	1%
COC(=O)C(Cc1c[nH]c2ccccc12)NC(=O)c1cccs1 (configuration not stated)	-17%	-6%	62	129%	-3%	-6%
CC(C)N(CCCNC(=O)Cn1c(=O)c2cccn2c2ccccc21)Cc1ccccc1	?	-3%	-1	-14%	0%	?
COC(=O)c1sc(S(=O)(=O)N2CCCCC2C)c(C(=O)OC)c1C (configuration not stated)	-20%	-20%	0	?	-12%	?
Cc1ccc(NC(=O)c2ccc(F)c(S(=O)(=O)NCCc3ccccc3)c2)cc1F	1%	/	-75*	/	/	/
COc1cc(OC)c(C2Nc3ccccc3-c3nnc(SCc4ccccc4)nc3O2)cc1OC (configuration not stated)	6%	/	6	/	/	/
O=C(Nc1ccccc1)C1=C[C@@H](C2CCCCC2)C[C@@H](OCc2ccc(CO)cc2)O1	12%	?	-60*	?	-2%	?
SMILES	Sm TGR block	HCV inhibitor	HCMV inh	Pf growth 48h	SARS PLpro yeast	Pf growth 96h
Cc1ccc2nc(/C(C#N)=N/O)[nH]c2c1	-7%	21%	46	?	8%	13µM*
CCCC(=O)Nc1ccc(-c2nc3cc(C)ccc3o2)cc1	1%	11µM*	140	57%	-5%	/
COc1ccc(-c2nc3sc(CCNS(=O)(=O)c4c(C)cc(C)cc4C)c(C)n3n2)cc1	1%	/	-83*	/	/	/
O=C(Nc1ccc2c(c1)nc1n2CCSC1)c1ccco1	14µM*	3%	127	153%	-19%	10%
O=C(O)CCCCCN1C(=O)C2CCCCC2C1=O (configuration not stated)	1%	-4%	13	4%	1%	9.3µM*
COc1ccc(CN(C)CCCn2cnc3c(OCc4ccccc4)ncnc32)cc1	/	-13%[8.37 µM]	-97*	/	/	/
COc1cc(NC(=O)CCC(=O)N2CCN(S(=O)(=O)c3ccc(C)cc3)CC2)cc(OC)c1	/	?	-7	/	/	/
COCCNC(=O)CCc1nnc(C2(c3ccc(Cl)cc3)CCC2)o1	11%	12%	-25	12%	0%	?
Cc1c(-c2cccs2)[n+](=O)c2c(n1[O-])CCCCC2	3%	-2%	60	-3%	-3%	10µM*
Cc1ccc(-c2c3c(nc4sc(C(N)=O)c(N)c24)CCC3)cc1	-8%	?	-87*	29%	2%	?
COc1ccccc1CNc1nc(-c2ccco2)nn1C(=O)c1ccccc1[N+](=O)[O-]	89µM*	/	50	/	/	/
O=C(c1cc([N+](=O)[O-])cc([N+](=O)[O-])c1)N(Cc1nnc(-c2ccccc2Cl)o1)C1CC1	-12%	?	-29	?	-2%	12µM*
OCCCNc1ncnc2scc(-c3ccc(Cl)cc3)c12	5%	-25%	-80*	-21%	-2%	-18%
CCCCCCCn1c2c(c(=N)c3ccccc31)CCC2	8%	1.8µM*	-79*	0.93µM*	-6%	21%
CN1CC=C2C(C#N)=C(N)C(C#N)(C#N)C(CCc3ccccc3)C2C1 (configuration not stated)	-16%	-3%	/	-24%	-7%	7.4µM*

Screening data deposited in PubChem BioAssay by National Center for Advancing Translational Sciences (NCATS).
